From the OligoGym collection

The sequences below were run against VWA3A (assay: pooled miR-30 sensor sort-seq; sequence = guide strand). Conditions: shRNA.
Also: reference of the scale not given here.

Row | Sequence | sensor-assay potency score (higher = more potent)
1 | TTGGTGTTTGTCTTTGTCCTTG | -0.376
2 | TTAGCTGAAGTGTCTTTGGTTT | -0.499
3 | TTTAGGACAAGGCTGCAGCTTG | -0.774
4 | TTTCACATCTCTTTTCTCCCTG | 0.76
5 | TAAATTGTTGTGACTCACGGGA | 0.0538
6 | TGAATGTTCTTCACTGTCCCGT | -0.182
7 | TTCACATCTCTTTTCTCCCTGA | 0.334
8 | TCGAGCAGTACAACCACCCTTT | 0.012
9 | TTCTGCATCATTTTTCTTCTGG | 0.433
10 | TACATCCGCATAGCTCTGCTGA | -0.863
11 | TTCAGCTGGAGGTCGCAGCCGC | -0.797
12 | TAGTGCTCCATCTTTGGGCTGT | 0.398

The sequences below were run against WBSCR16 in the same assay as above. Conditions: shRNA.

Row | Sequence | sensor-assay potency score (higher = more potent)
13 | TAGACTTCTCCTTTATCCGTCA | -0.137
14 | ATAGACTTCTCCTTTATCCGTC | 0.592
15 | AATCTTTTGGTCCAGCTCCAGG | -1.82
16 | TATTGTAGTGACCCAGACCTGT | -0.394
17 | TTATCCGTCAGGAACAGACTAT | -0.761
18 | TCATTTTCGACCACCTTTCTTC | 0.23
19 | TTTCGTAACATCCGCAGTCTTA | -0.626
20 | TTTAACACTGCACAGCCCGTGC | -0.959
21 | TTCTGGGTTGAACTCCGTCAAG | -1.57
22 | TTAGCCTCGATTCTCTTCCTGA | -0.0373
23 | TTTTGGTCCAGCTCCAGGCGAT | -1.09
24 | TTCTTAACTTTTCCAAGCCAGG | -1.27
